TDP-43 yeast inh – qHTS of TDP-43 Inhibitors; TDP-43 expressing yeast growth rescue, BacTiter-Glo, 24 h; Potency, µM (series often up to 46.1 µM), for inactives: at the top dose growth rescue (activation), actives largely listed as activators; 1.8% of 410,000 active; AID 652104, 2013; further: % of control where 0% means no effect; nearly all actives have a fitted effect of over 50% in size
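Cell-based yeast growth screen: TDP-43 expression induced in galactose, inoculum OD600=0.02 after raffinose pregrowth to mid-log. Read-out BacTiter-Glo luminescence at 24 hr, 30 deg C; inhibition of toxicity seen as signal increase.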
aSyn rescue – qHTS of alpha-syn Inhibitors. Yeast expressing alpha-synuclein, growth rescue, BacTiter-Glo, 24 h. Potency, µM (series often up to 46.1 µM), inactives show top-dose growth rescue (activation), most hits filed as activators. 0.14% of 370,000 active; further: % of control where 0% means no effect; nearly all actives have a fitted effect of over 65% in size
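Rescue of yeast growth: cells expressing toxic alpha-synuclein, induced in galactose at OD600 0.02, incubated with compound 24 h at 30 C. ATP luminescence quantified growth; inhibitors of toxicity appear as activators.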
Mito fusion act – qHTS Assay for Small Molecule Inhibitors of Mitochondrial Division or Activators of Mitochondrial Fusion; 0.23% of 320,000 active; Potency, µM (highest dose often 46.1 µM), for the others: top-dose growth rescue (activation), usual class: activators; S. cerevisiae fusion-defective mutant growth rescue, CellTiterGlo 48 h; further: % of control where 0% means no effect; nearly all actives have a fitted effect of over 45% in size
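Yeast fusion mutant, YPEG (non-fermentable carbon), compound, 48 h at 37C non-permissive; CellTiterGlo added, 10 min RT, luminescence read. Rescued growth = division inhibition.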
FUS yeast rescue – qHTS for Suppressors of FUS Proteinopathy: Primary screen using FUS-linked yeast assay; S. cerevisiae FUS-expressing, growth rescue, OD600, 24 h; Potency, µM (titrated, usually from 76.6 µM), actives largely listed as activators; 0.24% of 390,000 active; AID 1347120, 2019;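 further: plate controls were DMSO vehicle for no effect and reference control for full effect; nearly all actives have a fitted effect of over 55% in size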
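Cultures pregrown in 2.5% raffinose medium are shifted to minimal medium containing 2% galactose to express toxic FUS. Compounds are tested at several concentrations. After 24hr at 30C, growth is quantified at 600 nm absorbance.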
Abeta rescue – qHTS for compounds that reverse cellular toxicity of Amyloid beta (A-beta) peptide in yeast: Primary Screen; yeast expressing A-beta42, growth rescue, OD600, 48 h; response scale: 0% DMSO, 100% iron-clioquinol control; 0.063% of 410,000 active; Potency, µM (series often up to 46.1 µM), most hits filed as activators; further: nearly all actives have a fitted effect of over 55% in size
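Growth rescue measured by 600 nm absorbance after 48 h yeast culture at 30 C with compound. Values normalized between DMSO and an equimolar ferric chloride plus clioquinol control.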
Starred values were filed as active, the others as inactive; i = inactive; ? = inconclusive; nt = no result given; ! = a repeat was not active. The list is not random: actives were taken first. Their share in the collection is about 2.2%. The call rests on the fitted dose curve; in most records, active means well fitted curve in the direction sought with a large enough effect; inconclusive means small, poorly fitted or top-dose-only effect, or another doubt; inactive means no such curve, though single readings can be large; an effect the other way counts as inactive or inconclusive. Potency means the concentration at half of the fitted maximal effect.

SMILES	TDP-43 yeast inh	aSyn rescue	Mito fusion act	FUS yeast rescue	Abeta rescue
CN(C)C(CNc1ncnc2sc3c(c12)CCCC3)c1ccco1 (stereo unspecified)	10%	1%	1%	?	i
O=C(OCn1ncc(Cl)c(Cl)c1=O)c1ccccc1Cl	5.6µM*	11%	-18%	i	i
CNc1cc[n+](C)c2ccccc12	nt	29%	nt	nt	nt
O=C(/C=C\c1ccc(-c2ccccc2)o1)c1ccccc1	2%	2%	11%	i	i
C[C@@H]1CCCCO[C@H](CN(C)Cc2ccc(Cl)c(Cl)c2)[C@H](C)CN([C@@H](C)CO)C(=O)c2cc(NC(=O)Nc3ccc(F)cc3)ccc2O1	0%	-6%	nt	35µM*	i
CN(C(=O)c1nc(-c2cccc(F)c2)n2c1CCCCC2)c1ccccc1F	-1%	nt	nt	i	i
CCC(C)c1ccc(O)c(NC(=S)NC(=O)c2cccs2)c1 (stereo unspecified)	?	13µM*	nt	i	?
Cc1ccc(C)c(S(=O)(=O)c2c(C)cc(C)nc2Cl)c1	11µM*	3%	-2%	i	i
O=C1c2ccccc2C(=O)c2c1ccc(O)c2O	-70%	-11%	nt	i	i
O=C(CSc1nnc(COc2ccc(Cl)cc2Cl)o1)Nc1ccccn1	-9%	0%	-7%	i	i
O=C(O)c1cc2ccccc2c2c1C(=O)c1ccccc1-2	-8%	2.8µM*	nt	i	?
CC1c2cc3c(cc2CCN1CC(=O)Nc1ccccc1)OCCCO3 (stereo unspecified)	4%	0%	-3%	i	i
CCOc1ccc(S(=O)(=O)N2CCN(c3nc(-c4ccccc4)nc4ccccc34)CC2)cc1OCC	nt	0%	nt	nt	nt
CCCC(=O)N1CCN(c2nc(CC(C)C)c3c(c2C#N)CCC3)CC1	11µM*	1%	24%	?	i
Cc1nn(CC(=O)NCc2ccc(N(C)C)cc2)c(=O)c2nn(-c3ccccc3)c(C)c12	12%	nt	nt	i	i
Cc1ccc(OCc2ccccc2C)c([N+](=O)[O-])n1	11µM*	4%	-37%	i	i
Clc1ccc(N2CCN(c3ncnc4c3nc3n4CCCC3)CC2)cc1	?	nt	nt	i	i
O=C(NCC(c1ccco1)N1CCc2ccccc21)c1ccccc1Br (stereo unspecified)	14µM*	13%	20%	i	i
COc1cc(-c2cc3nc(NCCN(C)C)ccn3n2)cc(OC)c1OC	-3%	-1%	nt	i	i
O/N=C1\CCCc2ccc3ccccc3c21	11µM*	12%	-2%	i	i
CC(=O)Nc1ccc(N2C(=O)CSC2c2c(F)cccc2Cl)cc1 (stereo unspecified)	6%	nt	-1%	i	?
Cc1cccc(-c2nc3ccccc3n2Cc2ccccc2)c1	11µM*	nt	nt	i	i
COc1nc(-c2ccccc2)nc(C)c1CC(=O)O	0%	-6%	6.3µM*	i	i
COC(=O)c1cn(CCOc2ccccc2F)c2ccccc12	11µM*	9%	29%	i	?
COc1cc(/C=C/C(=O)OCC(=O)NCCC2=CCCCC2)ccc1O	0%	-3%	?	i	i
SMILES	TDP-43 yeast inh	aSyn rescue	Mito fusion act	FUS yeast rescue	Abeta rescue
COc1ccc(C(=O)Nc2cccc(-c3cn4ccsc4n3)c2)cc1OC	20%	nt	nt	i	i
COc1cc(OC)c(/C=C/c2cc3ccccc3c[n+]2C)c(OC)c1	nt	-6%	nt	nt	nt
CCOC(=O)c1cnc2ccc(OCC)cc2c1N1CCN(c2ccccc2F)CC1	16µM*	nt	nt	?	i
CN(Cc1ccccc1)c1ccc(C(=O)O)cc1[N+](=O)[O-]	16µM*	0%	12%	i	i
C[C@]12CC[C@@H]3c4ccc(O)cc4CC[C@H]3[C@@H]1CCC2=O	4.5µM*	4%	5.8µM*!	i	i
CC(C)(C)NC(=S)NNC(=O)[C@H]1C[C@@H]1c1ccccc1	20%	1%	-2%	i	i
O=c1c2ccc([N+](=O)[O-])cc2ncn1CCOc1cccc(Br)c1	5%	5%	4%	i	i
O=C(NCc1cccc(Cl)c1)c1ccc(-c2cccnc2)c2ccoc12	35µM*	3%	nt	i	i
C#CCOCCOCCOCCNc1nc(N2CCN(C(=O)CCCCCCCCCCNC(=O)[C@H](CCCCN)n3cc(C[C@@H](C)CC)nn3)CC2)nc(N2CCN(C(=O)CCCCCCCCCCNC(=O)[C@H](CCCN=C(N)N)n3cc(C[C@@H](C)CC)nn3)CC2)n1	-84%	-62%	-2%	10µM*	i
CCN(CC)c1ccc(CN(C(=O)Cc2coc3ccc(C)cc23)C2CCS(=O)(=O)C2)cc1 (stereo unspecified)	-9%	nt	nt	i	i
COc1ccc(/C=C/c2ccc3cccc(O)c3n2)c(OC)c1OC	?	?	8%	i	i
COc1ccccc1C(=O)OCn1nnc2ccccc2c1=O	22%	2%	9%	i	i
CC[C@H](C)[C@@H]1NC(=O)[C@H]([C@@H](C)CC)NC(=O)[C@@H](CC(C)C)NC(=O)[C@H](Cc2ccccc2)NC(=O)[C@H](Cc2ccccc2)NC(=O)[C@@H]2CCCN2C(=O)[C@@H]2CCCN2C(=O)[C@H](C(C)C)NC(=O)[C@H](CC(C)C)NC1=O	19%	0%	nt	18µM*	i
CCc1ccccc1N1CSC2=C(C#N)C(c3cc(OC)c(OC)cc3OC)CC(=O)N2C1 (stereo unspecified)	0.032µM*	-6%	0%	?	i
CCOc1ccc(NC(=O)CSc2nnc(CNC(=O)C34CC5CC(CC(C5)C3)C4)n2CC)cc1	-1%	nt	nt	i	i
CCc1c(-c2ccccc2)nc2ccccc2c1C(=O)NCc1ccc(C)cc1	35µM*	nt	nt	?	i
NC(=O)c1c(N)[nH]c(C(=O)c2ccccc2)c1-c1ccccn1	nt	nt	nt	i	nt
CCOc1cc(C(=O)NCC(c2ccc(N(C)C)cc2)N2CCOCC2)cc(OCC)c1OCC (stereo unspecified)	18%	nt	nt	i	i
COc1ccc(Nc2ncnc3c2cnn3Cc2ccccc2)cc1OC	-22%	-8%	-1%	i	i
COc1cccc(C(=O)NCCSc2c(C)[nH]c3ccccc23)c1OC	?	?	6%	i	i
CCOC(=O)c1ccc(N=C2C(=S)N(c3ccc(C(=O)OCC)cc3)C(=N)N2/N=C/c2ccccc2)cc1	0%	1%	3%	28µM*	i
Cc1ccc(CN2C(=O)C(=O)c3cc(Br)cc(C)c32)cc1	?	nt	nt	i	i
COc1ccc(-c2nc(C)c(CCNC(=O)c3c(F)cccc3F)s2)cc1	10µM*	-1%	nt	i	i
Cc1nn2c(-c3ccco3)nnc2c2ccccc12	8.9µM*	nt	2%	i	i
CCOC(=O)N1CCN(C(=O)C[C@@H]2C[C@@]3(C(=O)OC)CCCCC=C3N(Cc3ccc(Cl)cc3Cl)C2=O)CC1	22µM*	19%	nt	?	i
Cc1ccc(-c2nc(=Nc3c(C)cc(C)cc3C)sn2-c2ccccc2)cc1	nt	-45%	nt	nt	nt
CCc1ccccc1NC(=O)c1sc(-n2nc(C)c(Cc3ccccc3)c2C)nc1C	-3%	nt	nt	i	i
CC1CCN(C(c2ccccc2)c2sc3nc(-c4ccco4)nn3c2O)CC1 (stereo unspecified)	-11%	nt	nt	i	i
